# Test results reported in the supplement of paper PMC8728848.
# The sample as a whole holds a higher share of the strongest signals than the screen did.
# Tests used:
# Assay in all cases: glycan array binding signal (z-score within array); higher = stronger binding
# Details in all cases: glycan notation: IUPAC condensed, linker removed
# [1] = molecular target: Fuc(a1-2)Gal(b1-3)GlcNAc(b1-2)Man(a1-3)[Fuc(a1-2)Gal(b1-3)GlcNAc(b1-2)Man(a1-6)]Man(b1-4)GlcNAc(b1-4)GlcNAc
# Method in brief: (§1)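 The binding signal is a Z-score computed within each array. Data were drawn from 3228 arrays in the Consortium for Functional Glycomics database, restricted to those with a known protein sequence. Scores were averaged over arrays of the same protein sequence at different concentrations or buffers, and over linkers, and negative values can be taken as non-binding.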
# [2] = molecular target: Fuc(a1-2)Gal(b1-4)Glc6S
# Method in brief: as §1
# [3] = molecular target: Fuc(a1-2)Gal(b1-4)GlcNAc
# Method in brief: as §1
# [4] = molecular target: Fuc(a1-2)Gal(b1-4)GlcNAc6S
# Method in brief: as §1
# [5] = molecular target: Fuc(a1-2)Gal(b1-4)[Fuc(a1-3)]GlcNAc
# Method in brief: as §1
# [6] = molecular target: Fuc(a1-2)Gal(b1-4)[Fuc(a1-3)]GlcNAc(b1-3)Gal(b1-4)[Fuc(a1-3)]GlcNAc
# Method in brief: as §1
# [7] = molecular target: Fuc(a1-2)Gal(b1-4)[Fuc(a1-3)]GlcNAc(b1-3)Gal(b1-4)[Fuc(a1-3)]GlcNAc(b1-3)Gal(b1-4)[Fuc(a1-3)]GlcNAc
# Method in brief: as §1
# [8] = molecular target: Fuc(a1-2)Gal6S(b1-4)Glc
# Method in brief: as §1
# [9] = molecular target: Fuc(a1-2)[Gal(a1-3)]Gal(b1-4)Glc
# Method in brief: as §1
# [10] = molecular target: Fuc(a1-2)[GalNAc(a1-3)]Gal
# Method in brief: as §1
# [11] = molecular target: Fuc(a1-2)[GalNAc(a1-3)]Gal(b1-3)GlcNAc(b1-2)Man(a1-3)[Fuc(a1-2)[GalNAc(a1-3)]Gal(b1-3)GlcNAc(b1-2)Man(a1-6)]Man(b1-4)GlcNAc(b1-4)GlcNAc
# Method in brief: as §1
# [12] = molecular target: Fuc(a1-3)GlcNAc
# Method in brief: as §1
# [13] = molecular target: Fuc(a1-3)[Gal3S(b1-4)]GlcNAc
# Method in brief: as §1
# [14] = molecular target: Fuc(a1-4)GlcNAc
# Method in brief: as §1
# [15] = molecular target: Gal(a1-3)Gal(b1-3)GlcNAc
# Method in brief: as §1
# [16] = molecular target: Gal(a1-3)Gal(b1-4)[Fuc(a1-3)]GlcNAc(b1-2)Man(a1-3)[Gal(a1-3)Gal(b1-4)[Fuc(a1-3)]GlcNAc(b1-2)Man(a1-6)]Man(b1-4)GlcNAc(b1-4)GlcNAc
# Method in brief: as §1
# [17] = molecular target: Gal(a1-3)[Gal(a1-4)]Gal(b1-4)GlcNAc
# Method in brief: as §1
# [18] = molecular target: Gal(a1-4)GlcNAc
# Method in brief: as §1
# [19] = molecular target: Gal(b1-3)GalNAc
# Method in brief: as §1
# [20] = molecular target: Gal(b1-4)Glc
# Method in brief: as §1
# [21] = molecular target: Gal(b1-4)GlcNAc(b1-2)[Gal(b1-4)GlcNAc(b1-6)]Man(a1-6)[Gal(b1-4)GlcNAc(b1-2)Man(a1-3)]Man(b1-4)GlcNAc(b1-4)GlcNAc
# Method in brief: as §1
# [22] = molecular target: Gal(b1-4)GlcNAc(b1-3)Gal(b1-4)Glc
# Method in brief: as §1
# [23] = molecular target: Gal(b1-4)GlcNAc(b1-3)GalNAc
# Method in brief: as §1
# [24] = molecular target: Gal(b1-4)GlcNAc(b1-3)[Gal(b1-4)GlcNAc(b1-6)]GalNAc
# Method in brief: as §1
# [25] = molecular target: Gal3S(b1-3)GalNAc
# Method in brief: as §1
# [26] = molecular target: Gal3S(b1-4)[Fuc(a1-3)]Glc
# Method in brief: as §1
# [27] = molecular target: Gal3S6S(b1-4)GlcNAc6S
# Method in brief: as §1
# [28] = molecular target: Gal6S(b1-3)GlcNAc6S
# Method in brief: as §1
# [29] = molecular target: GalNAc(a1-3)Gal
# Method in brief: as §1
# [30] = molecular target: GalNAc(a1-3)GalNAc(a1-3)Gal(a1-4)Gal(b1-4)GlcNAc
# Method in brief: as §1
# [31] = molecular target: GalNAc(a1-3)GalNAc(b1-3)Gal(a1-4)Gal(b1-4)GlcNAc
# Method in brief: as §1
# [32] = molecular target: GlcA(b1-3)GlcNAc
# Method in brief: as §1
# [33] = molecular target: GlcNAc(a1-4)Gal(b1-3)GlcNAc
# Method in brief: as §1
# [34] = molecular target: GlcNAc(a1-4)Gal(b1-4)GalNAc
# Method in brief: as §1
# [35] = molecular target: Kdn(a2-3)Gal(b1-4)GlcNAc
# Method in brief: as §1
# [36] = molecular target: Man(a1-2)Man(a1-6)[Man(a1-3)]Man(a1-6)[Man(a1-2)Man(a1-2)Man(a1-3)]Man(b1-4)GlcNAc(b1-4)GlcNAc
# Method in brief: as §1
# [37] = molecular target: Neu5Ac(a2-3)Gal(b1-3)GalNAc
# Method in brief: as §1
# [38] = molecular target: Neu5Ac(a2-3)Gal(b1-3)GalNAc(b1-4)[Neu5Ac(a2-8)Neu5Ac(a2-3)]Gal(b1-4)Glc
# Method in brief: as §1
# [39] = molecular target: Neu5Ac(a2-6)Gal(b1-3)GlcNAc(b1-3)[Gal(b1-4)GlcNAc(b1-6)]Gal(b1-4)Glc
# Method in brief: as §1
# [40] = molecular target: Neu5Ac(a2-6)GalNAc
# Method in brief: as §1
# [41] = molecular target: Neu5Ac(b2-6)Gal(b1-4)GlcNAc
# Method in brief: as §1
binder,measurement,setting,value
"AFL (Aspergillus fumigatus), Q4WW81 (protein) STPGAQQVLFRTGIAAVNLTNHLRVYFQDVYGSIRESLYEGSWANGTEKNVIGNAKLGSPVAATSKELKHIRVYTLTEGNTLQEFAYDSGTGWYNGGLGGAKFQVAPYSRIAAVFLAGTDALQLRIYAQKPDNTIQEYMWNGDGWKEGTNLGGALPGTGIGATSFRYTDYNGPSIRIWFQTDDLKLVQRAYDPHKGWYPDLVTIFDRAPPRTAIAATSFGAGNSSIYMRIYFVNSDNTIWQVCWDHGKGYHDKGTITPVIQGSEVAIISWGSFANNGPDLRLYFQNGTYISAVSEWVWNRAHGSQLGRSALPPA",glycan array binding signal (z-score),[1],-0.22
same,glycan array binding signal (z-score),[2],3.64
same,glycan array binding signal (z-score),[3],2.94
same,glycan array binding signal (z-score),[4],3.17
same,glycan array binding signal (z-score),[5],4.58
same,glycan array binding signal (z-score),[6],3.88
same,glycan array binding signal (z-score),[7],4.31
same,glycan array binding signal (z-score),[8],3.41
same,glycan array binding signal (z-score),[9],-0.359
same,glycan array binding signal (z-score),[10],1.73
same,glycan array binding signal (z-score),[11],-0.374
same,glycan array binding signal (z-score),[12],3.8
same,glycan array binding signal (z-score),[13],0.994
same,glycan array binding signal (z-score),[14],3.56
same,glycan array binding signal (z-score),[15],-0.384
same,glycan array binding signal (z-score),[16],-0.087
same,glycan array binding signal (z-score),[17],-0.382
same,glycan array binding signal (z-score),[18],-0.385
same,glycan array binding signal (z-score),[19],-0.383
same,glycan array binding signal (z-score),[20],-0.383
same,glycan array binding signal (z-score),[21],-0.356
same,glycan array binding signal (z-score),[22],-0.386
same,glycan array binding signal (z-score),[23],-0.386
same,glycan array binding signal (z-score),[24],-0.382
same,glycan array binding signal (z-score),[25],-0.387
same,glycan array binding signal (z-score),[26],0.328
same,glycan array binding signal (z-score),[27],-0.381
same,glycan array binding signal (z-score),[28],-0.385
same,glycan array binding signal (z-score),[29],-0.386
same,glycan array binding signal (z-score),[30],-0.4
same,glycan array binding signal (z-score),[31],-0.377
same,glycan array binding signal (z-score),[32],-0.361
same,glycan array binding signal (z-score),[33],-0.377
same,glycan array binding signal (z-score),[34],-0.384
same,glycan array binding signal (z-score),[35],-0.381
same,glycan array binding signal (z-score),[36],-0.376
same,glycan array binding signal (z-score),[37],-0.385
same,glycan array binding signal (z-score),[38],-0.382
same,glycan array binding signal (z-score),[39],-0.383
same,glycan array binding signal (z-score),[40],-0.383
same,glycan array binding signal (z-score),[41],-0.388
